Assays:
Conditions in all cases: concentration: 1 μM, replicates: in singlicate; n = 1
NEK11 = test system: NEK11
NEK1 = test system: NEK1
NEK2 = test system: NEK2
NEK3 = test system: NEK3
NEK4 = test system: NEK4
NEK5 = test system: NEK5
NEK6 = test system: NEK6
NEK7 = test system: NEK7
NEK9 = test system: NEK9
NIK = test system: T1, NIK
T1 construct: gene MAP3K14

NIM1 = test system: T2, NIM1
T2 construct: gene MGC42105

NLK = test system: NLK
OSR1 = test system: T3, OSR1
T3 construct: gene OXSR1

PAK1 = test system: PAK1
PAK2 = test system: PAK2
PAK3 = test system: PAK3
PAK4 = test system: PAK4
PAK6 = test system: PAK6
PAK7 = test system: PAK7
PCTK1 = test system: T4, PCTK1
T4 construct: gene CDK16
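Also: KINOMEscan kinase panel screen.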

| Structure (SMILES) | %Inh (NEK11) [%] | %Inh (NEK1) [%] | %Inh (NEK2) [%] | %Inh (NEK3) [%] | %Inh (NEK4) [%] | %Inh (NEK5) [%] | %Inh (NEK6) [%] | %Inh (NEK7) [%] | %Inh (NEK9) [%] | %Inh (NIK) [%] | %Inh (NIM1) [%] | %Inh (NLK) [%] | %Inh (OSR1) [%] | %Inh (PAK1) [%] | %Inh (PAK2) [%] | %Inh (PAK3) [%] | %Inh (PAK4) [%] | %Inh (PAK6) [%] | %Inh (PAK7) [%] | %Inh (PCTK1) [%] |
| --- | --- | --- | --- | --- | --- | --- | --- | --- | --- | --- | --- | --- | --- | --- | --- | --- | --- | --- | --- | --- |
| CC(C)c1nc(-c2ccc(F)c(NS(=O)(=O)c3c(F)cccc3F)c2)c(-c2ccnc(Nc3ccc(N4CCOCC4)nc3)n2)s1 [GSK1804250] | 97.6 | 16 | 31 | 3 | 10 | 1 | 7 | 8 | 85 | 9 | 0 | 96.3 | 7 | 5 | 11 | 36 | 0 | 0 | 10 | 94.6 |
| c1ccc(Oc2ccc(Nc3ccnc4cc(-c5ccc(CN6CCCCC6)o5)ccc34)cc2)nc1 [GW567143] | 0 | 0 | 0 | 0 | 25 | 0 | 0 | 0 | 2 | 6 | 69 | 13 | 4 | 16 | 16 | 33 | 0 | 0 | 8 | 0 |
| COc1cccc(C2=C(Nc3cccc(O)c3)C(=O)NC2=O)c1 [SB-390771] | 0 | 0 | 0 | 19 | 2 | 2 | 0 | 7 | 15 | 7 | 16 | 15 | 8 | 7 | 5 | 32 | 0 | 100 | 26 | 15 |
| CNc1nccc(-c2ccc3c(N)n[nH]c3c2)n1 [GSK2206003] | 0 | 4 | 2 | 2 | 0 | 14 | 0 | 0 | 9 | 33 | 15 | 14 | 18 | 4 | 9 | 48 | 4 | 5 | 9 | 0 |
| O=C(Nc1n[nH]c2cc(-c3cccs3)ccc12)C1CC1 [SB-731284] | 18 | 0 | 0 | 20 | 39 | 0 | 0 | 0 | 0 | 14 | 12 | 0 | 16 | 0 | 0 | 43 | 0 | 0 | 7 | 48 |
| Cl.Cl.NCC(NC(=O)c1cc(-c2cccnc2)c(-c2ccnc3[nH]ccc23)s1)c1ccccc1 (centres unmarked) [GSK1323434] | 15 | 13 | 1 | 18 | 24 | 13 | 4 | 0 | 11 | 35 | 36 | 19 | 17 | 4 | 6 | 39 | 0 | 28 | 65 | 0 |
| Cc1ccc(NC(=O)c2ccc(Cl)c(Cl)c2)cc1-c1ccc(C(=O)Nc2ccncc2)cc1 [GSK1398460] | 0 | 16 | 2 | 16 | 0 | 0 | 0 | 0 | 7 | 0 | 0 | 43 | 6 | 19 | 19 | 20 | 0 | 0 | 1 | 0 |
| CN(c1ccc(NC(=O)Nc2cccc(Cl)c2)cc1)c1ccnc(N)n1.Cl [GW830707] | 28 | 0 | 16 | 0 | 0 | 7 | 14 | 0 | 3 | 9 | 0 | 4 | 0 | 5 | 34 | 6 | 1 | 7 | 0 | 0 |
| CS(=O)(=O)c1cccc(CNc2nc(Nc3ccc4c(c3)CCC(=O)N4)ncc2C(F)(F)F)c1 | 0 | 0 | 0 | 37 | 0 | 28 | 6 | 0 | 0 | 0 | 5 | 0 | 0 | 0 | 0 | 0 | 0 | 0 | 0 | 0 |
| CN(c1ccc2c(c1)nc(NCc1ccccc1)n2C)c1ccnc(Nc2ccc(CS(C)(=O)=O)cc2)n1.Cl [GW811603] | 0 | 0 | 0 | 20 | 0 | 0 | 60 | 8 | 55 | 33 | 22 | 0 | 0 | 0 | 0 | 42 | 22 | 13 | 2 | 0 |

Source: PMC5540273 (PLoS ONE, 2017)
